Each structure is given as a SMILES string. This is part of a sample that, as a whole, favours compounds with a hit. Of some 83,000 tested, about 20% had one in any assay.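 In brief: 96-well plates, 48 h treatment, single concentration, percent growth endpoint.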 A number with no mark means an inactive call. Active and inactive are the calls of the source. The calls were made as follows: active = growth percent below 10; inactive = the rest.

What all share (assay): NCI-60 one-dose screen, 48 h (100 = growth as untreated, 0 = no growth, -100 = all killed)
Common to all, as to details: 10 µM unless noted

Assay [1] concerns NCI-H23 lung.
The test system of assay [2] is NCI-H226 lung.
The test system of assay [3] is NCI-H322M lung.
Assay [4] concerns HOP-62 NSCLC.
Assay [5] deals with NCI-H460 lung.
The subject of assay [6] is HOP-92 NSCLC.
Assay [7] deals with NCI-H522 lung.
For assay [8], the system named is A549/ATCC NSCLC.
Assay [9] relates to 786-0 renal.
For assay [10], the system named is COLO 205 colon.
Assay [11] deals with DU-145 prostate.
The subject of assay [12] is K-562 leukemia.
Assay [13] has as its system MALME-3M melanoma.
Assay [14] has as its system MDA-MB-231 breast.
In assay [15] the test system is RXF 393 renal.
Assay [16] relates to SF-268 CNS.
Assay [17] deals with SF-295 CNS.
Assay [18] deals with SF-539 CNS.
The subject of assay [19] is UACC-257 melanoma.
The test system of assay [20] is M14 melanoma.

For `COc1ccc(/C=C/C(=C/c2c(O)[nH]c3cc(Br)ccc23)N=O)cc1`, the growth in [1] is 111%; in [2] it was 103%; in assay [3], 113%; in [4] it was 111%; in [5] it was 108%; in assay [6] it was 116%. In addition, the growth in assay [7] is 105%; in assay [8], 104%; in assay [9], 112%; in assay [10] it was 126%; in assay [11] it was 114%; in assay [12] it was 89.1%. The growth in assay [13] was 95.4%; in [14], 101%; in assay [15], 130%; in assay [16] it was 107%; in assay [17], 107%; in assay [18], 99.4%. Moreover, the growth is 114% in [19] and 115% in assay [20].
Consider `Nc1nnc(CSc2nnc3n(Cc4ccccc4)c(=O)c4c5c(sc4n23)CCCC5)s1`, for which the growth in [1] was 88.5%; in [2] it was 90.6%; in assay [3] it was 111%; in assay [4] it was 99.2%; in assay [5] it was 15.4%; in assay [6], 70.6%. The growth in assay [7] was 66.8%; in assay [8] it was 95.1%; in assay [9], 93.3%; in assay [10], 77.4%; in [11] it was 110%; in assay [12], 64.1%. Besides, the growth in [13] was 116%; in [14], 76.5%; in assay [15] it was 93.2%; in assay [16], 41.2%; in assay [17], 276%; in assay [18] it was 105%. Moreover, the results for the growth in assay [19] and in [20] were 98.5% and 104%, respectively.
Take `O=C(OCc1ccc2c(Cl)cc(Cl)c(O)c2n1)N1CCNCC1`: the growth is 47.1% in [1]; 42.2% in [2]; 47.1% in assay [3]; 22.9% in [4]; 15.4% in assay [5]; 44.9% in assay [6]. For the same molecule, the growth in assay [7] is 42.4%; in assay [8], 17.3%; in [9], 61.1%; in [10], 54.3%; in assay [11], 47.7%; in assay [12], 19.1%. Moreover, the growth in assay [13] is 64.6%; in assay [14] it was 54.3%; in assay [15], 45.4%; in [16] it was 35%; in [17] it was 24.2%; in [18], 52.4%. The figures for the growth in assay [19] and in assay [20] were 40.5% and 43.6%, respectively.
In the case of `C#CC(OC(=O)N(C)C)(c1ccccc1)c1ccc(F)cc1` (stereo not given), the growth in assay [1] is 98.7%; in assay [2] it was 89.7%; in [3], 128%; in [4], 116%; in assay [5], 96.7%; in [6] it was 92.9%. Moreover, the growth in [7] is 83.2%; in assay [8], 75%; in assay [9] it was 120%; in assay [10] it was 158%; in assay [11] it was 105%; in assay [12] it was 120%. Further, the growth is 142% in assay [13]; 101% in [14]; 87.7% in assay [15]; 91.1% in [16]; 115% in assay [17]; 107% in [18]. Moreover, the figures for the growth in assay [19] and in assay [20] were 87.8% and 129%, respectively.
`C=C(C)[C@@H]1CC[C@]2(C(=O)NCCCCCCN(CCCN)CCCN)CC[C@]3(C)[C@H](CC[C@@H]4[C@@]5(C)CC[C@H](OCCCN)C(C)(C)[C@@H]5CC[C@]43C)[C@@H]12`: the growth in [1] is 77.4% [100 µM]; in assay [2], 111% [100 µM]; in assay [3] it was 80.7% [100 µM]; in assay [4] it was 93.2% [100 µM]; in assay [5] it was -16.2% [100 µM] (active); in assay [6], 76.1% [100 µM]. Further, the growth was 88.8% [100 µM] in assay [7]; 46.2% [100 µM] in assay [8]; 61.9% [100 µM] in assay [9]; 18.9% [100 µM] in [10]; 55% [100 µM] in assay [11]; 1.52% [100 µM] (active) in assay [12]. Besides, the growth is 43.7% [100 µM] in assay [13]; 37.3% [100 µM] in assay [14]; 69.6% [100 µM] in assay [15]; 99.1% [100 µM] in [16]; 92.2% [100 µM] in [17]; 79.9% [100 µM] in assay [18]. Besides, the growth was 88% [100 µM] in assay [19] and 106% [100 µM] in [20].
For `Cc1nc(Cl)cc(N(c2cc(Cl)nc(C)n2)c2ncc(C(=O)Nc3c(C)cccc3Cl)s2)n1`, the growth was 78.2% in assay [1]; 59.3% in assay [2]; 52.2% in assay [3]; 39.4% in assay [4]; 59.5% in [5]; -33.5% (active) in assay [6]. Further, the growth in assay [7] was 53.7%; in [8], 50.5%; in [9], 40.1%; in assay [10], 67.7%; in assay [11], 76.5%; in assay [12] it was 6.72% (active). In addition, the growth was 62.5% in assay [13]; 24% in assay [14]; 3.03% (active) in [15]; 47% in assay [16]; 50.4% in assay [17]; 38.9% in [18]. The growth in [19] and in assay [20] was 79.6% throughout.
Turning to `NS(=O)(=O)c1ccc(CCN2C(=O)/C(=C\c3ccccc3)C=C2c2ccc(Cl)cc2)cc1`, the growth in assay [1] was 104%; in assay [2] it was 102%; in [3] it was 89.8%; in assay [4], 95.5%; in assay [5], 99.3%; in assay [6], 76.3%. The growth in assay [7] is 91.8%; in [8], 99.1%; in assay [9], 96.4%; in assay [10], 115%; in assay [11] it was 115%; in assay [12], 94.8%. Further, the growth is 95.1% in [13]; 86.2% in assay [14]; 91% in assay [15]; 90.6% in assay [16]; 100% in assay [17]; 99.9% in assay [18]. The growth in assay [19] is 104%; in assay [20], 99%.

(Values after PubChem BioAssay (NCI).)
